# Screens from PubChem.
# Compounds with a hit are over-represented: about 18% of the library has one in this group of screens.
# CtBP-E1A inh = qHTS Assay for Inhibitors of the CtBP/E1A Interaction. AlphaScreen GST-E1A/His-CtBP binding, 1536-well; active compounds read low. activity change, % (concentration not given with the values). 340,000 compounds, 0.49% hits. AID 651724, 2012; in the data active = activity change below about -65%; inconclusive = mostly about -30% to -63%
#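 In 5 uL wells, 23 nL compound meets equimolar GST-E1A and His-CtBP (5X stock 125 nM each) for 2 h, 37 °C. Beads (5X, 50 ug/mL) then 1 h, 37 °C, dark.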
# DT40 TDP1 CPT = qHTS for Inhibitors of human tyrosyl-DNA phosphodiesterase 1 (TDP1): qHTS in cells in presence of CPT | chicken DT40 Tdp1-/-;hTDP1 cells + 20 nM CPT, ATP luminescence, 48 h | Potency, µM (top dose mostly 46.2 µM), without a hit: at the top dose activity change, negative = growth inhibition, most hits filed as inhibitors | 420,000 compounds, 12% hits; note: potency is the fitted concentration of half-maximal effect; nearly all actives have a fitted effect of over 55% in size
#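 Cell growth measured by CellTiter-Glo luminescence after a minimum 48 h, 37 C compound exposure with 20 nM CPT in Tdp1-knockout DT40 cells stably expressing hTDP1, seeded 400/well; qHTS titration format.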
# IL-1B inflam inh = qHTS for Inhibitors of Inflammasome Signaling: IL-1-beta AlphaLISA Primary Screen | THP-1 LPS/ATP IL-1B secretion, AlphaLISA, 16 h; active compounds read low | activity change, % at 57.5 µM | 360,000 compounds, 4.7% hits; in the data active = activity change below about -50%; inconclusive = mostly about -30% to -49%
#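 Secreted IL-1B measured by AlphaLISA bead assay after 16 h compound exposure of THP-1 cells; compounds (final up to 57.5 uM) added 1 h before LPS (250 ng/mL) and ATP (1.25 mM) stimulation; lower signal means less secretion.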
# TDP1 inh = qHTS Assay for Inhibitors of Tyrosyl-DNA Phosphodiesterase (TDP1); Tyrosyl-DNA phosphodiesterase 1 (Homo sapiens), Q9NUW8; recombinant TDP1, AlphaScreen DNA substrate cleavage; Potency, µM (highest dose often 130 µM), for the others: at the highest dose activity change, negative = inhibition, hits mostly inhibitors; 350,000 compounds, 0.28% hits; AID 485290, 2010; note: potency is the fitted concentration of half-maximal effect; nearly all actives have a fitted effect of over 40% in size
#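 Compounds were preincubated with Tdp1 (1 nM final) for 15 min at room temperature before substrate (15 nM final) started a 5 min reaction; beads (10 ug/ml final) were then added for 10 min before AlphaScreen detection.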
# DT40 TDP1 no CPT = qHTS for Inhibitors of human tyrosyl-DNA phosphodiesterase 1 (TDP1): qHTS in cells in absence of CPT; 420,000 compounds, 15% hits; DT40 Tdp1-/- hTDP1 cells, no CPT, ATP luminescence, 48 h; Potency, µM (top dose mostly 46.2 µM), inactives show top-dose activity change, negative = growth inhibition, hits mostly inhibitors; AID 686978, 2013; note: potency is the fitted concentration of half-maximal effect; nearly all actives have a fitted effect of over 55% in size
#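 DT40 Tdp1-/-;hTDP1 cells, no CPT (DMSO vehicle only), 400 cells/well; compounds pin-transferred; ≥48 hr, 37 °C; CellTiter-Glo 30 min RT dark, luminescence read.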
# Six1-Eya2 inh = qHTS Assay for Inhibitors of the Six1/Eya2 Interaction. activity change, % (test concentration not listed). AlphaScreen GST-Six1/His-Eya2 binding, biochemical; active compounds read low. 360,000 compounds, 0.56% hits; in the data active = activity change below about -65%; inconclusive = mostly about -30% to -63%
# Target sequence (O00167 whole entry, looked up): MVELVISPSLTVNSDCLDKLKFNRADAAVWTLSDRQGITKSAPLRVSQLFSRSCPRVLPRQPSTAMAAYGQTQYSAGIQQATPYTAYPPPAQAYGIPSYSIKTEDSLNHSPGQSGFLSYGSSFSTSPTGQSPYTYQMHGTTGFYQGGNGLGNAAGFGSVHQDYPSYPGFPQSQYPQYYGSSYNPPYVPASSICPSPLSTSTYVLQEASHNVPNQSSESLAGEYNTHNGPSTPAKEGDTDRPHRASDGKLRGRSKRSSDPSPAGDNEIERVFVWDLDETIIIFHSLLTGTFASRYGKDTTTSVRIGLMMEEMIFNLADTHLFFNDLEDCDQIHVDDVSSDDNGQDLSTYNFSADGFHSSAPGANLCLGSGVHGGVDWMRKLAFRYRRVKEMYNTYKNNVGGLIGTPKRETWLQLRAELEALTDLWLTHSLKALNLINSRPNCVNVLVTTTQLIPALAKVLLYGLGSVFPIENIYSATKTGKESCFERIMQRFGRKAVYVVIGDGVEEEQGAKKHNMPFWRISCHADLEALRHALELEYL
# Target sequence (Q15475 whole entry, looked up): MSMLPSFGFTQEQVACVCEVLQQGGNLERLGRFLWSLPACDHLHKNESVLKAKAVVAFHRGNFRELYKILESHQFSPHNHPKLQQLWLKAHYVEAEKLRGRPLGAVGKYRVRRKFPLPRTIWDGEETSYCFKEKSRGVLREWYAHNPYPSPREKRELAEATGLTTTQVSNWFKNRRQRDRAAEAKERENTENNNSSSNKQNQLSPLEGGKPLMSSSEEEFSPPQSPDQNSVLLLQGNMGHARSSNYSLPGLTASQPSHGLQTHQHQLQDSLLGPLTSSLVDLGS
#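 AlphaScreen luminescence read after one hour at 37 °C in darkness. Pin-transferred compounds met GST-Six1 and His-Eya2 protein (5X stock 250 nM/500 nM) plus glutathione donor and Ni-chelate acceptor beads (5X, 50 ug/mL).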
# * hit, by the source's call; ? = inconclusive; . = not tested or not shown; ! = not confirmed by another sample; [ ] = remark or other dose. Unless noted, calls come from the whole dose curve; as a rule, active = well fitted curve in the direction sought with a large enough effect; inconclusive = small, poorly fitted or top-dose-only effect, or another doubt; inactive = no such curve, though single readings can be large; an effect the other way counts as inactive or inconclusive. % is set by controls: 0 for no effect and ±100 for the full control effect.
SMILES,CtBP-E1A inh,DT40 TDP1 CPT,IL-1B inflam inh,TDP1 inh,DT40 TDP1 no CPT,Six1-Eya2 inh
Cc1nn(-c2ccccc2)c(C)c1NC(=O)COC(=O)c1ccccc1OC(F)F,-2,0%,11,1%,17%,3
COc1ccc(-c2cccc([C@H]3[C@@H]4C=CCC[C@@]4(C)C(=O)N3Cc3ccccc3)c2)cc1,.,23µM*,-16,0%,16µM*,-7
Cc1cccc(CNC(=O)c2sc(=O)n(Cc3c(C)cccc3C)c2C)c1,-21,?,-17,.,23µM*,11
COC(=O)CSc1cc(C(F)(F)F)nc(-c2ccccn2)n1,5,-4%,?,5%,15%,3
COc1ccc(C)cc1NC(=O)c1cccc(C(=O)Nc2cc(C)ccc2OC)c1,9,15µM*,?,.,10µM*,-1
COc1cc(-c2cccc(Cl)c2)cc2c1OCCN(C(=O)CCn1ccc(C)n1)C2,.,1%[9.04 µM],.,.,?,.
COc1ccccc1CNC(=O)C1CCN(S(=O)(=O)c2ccc3c(c2)CC(C)N3C(C)=O)CC1 (stereo not drawn),-5,-8%,29,1%,5%,2
COc1cccc(/C=N/NC(=O)CN2CC(c3ccccc3)CC2=O)c1O (stereo not drawn),?,?,92,8%,18µM*,?
Cc1ccc(S(=O)(=O)N2CCC(C(=O)N3CCC[C@H]3C(=O)NC3CCS(=O)(=O)C3)CC2)cc1 (stereo partly drawn),4,2%,-12,7%,1%,5
CCOC(=O)N1CCC(NC(=O)c2cc(C(=O)Nc3ccc(OCC)cc3)ccc2CO)CC1,0,?,-18,-2%,?,2
COc1ccc(-c2ccc([C@H]3[C@H]4C=CC[C@@H](C)[C@@H]4C(=O)N3Cc3ccccc3)c(F)c2)cc1OC,-13,18µM*,?,2%,16µM*,-13
CCOC(=O)c1cnc(SCC(=O)Nc2sc(C)c(C)c2C#N)nc1N,0,?,73,-6%,?,16
COc1cc(-c2nnc(SCCOc3ccc(Cl)cc3)o2)cc(OC)c1OC,.,?,.,9%,8.2µM*,.
COc1cccc(/C=N/NC(=O)CNC(=O)c2ccncc2)c1O,.,?,1,2%,?,5
COc1ccc(CNC(=O)c2sc3nc4n(c(=O)c3c2C)CCCC4)cc1,.,?,.,6%,?,.
CCn1c(N2CCN(C(=S)NCC(C)C)CC2)nc2ccccc21,8,?,-54*,-5%,-22%,-1
Cc1ccc(S(=O)(=O)N2CCCCC2)cc1NC(=O)CCCOc1ccccc1,-1,?,-4,-12%,21µM*,-12
CC(C)(C)c1nc2c(C#N)c(-c3ccc(Cl)cc3)ccn2n1,-7,35µM*,-10,6%,20µM*,-7
CC(N=Cc1ccccc1O)c1ccccc1 (stereo not drawn),2,-22%,0,-4%,-5%,2
COc1ccc(-c2[nH]ncc2C(=O)NCc2cccc(F)c2)cc1,.,0%,.,3%,-14%,.
CCN(CC)CCCNC(=O)c1csc(Nc2cccc3ccccc23)n1,-6,-12%,-16,5%,-25%,-11
COC(=O)Cn1ccc2cc(S(=O)(=O)N3CCCCC3)ccc21,5,21µM*!,-25,3%,?,-2
O=C1NC(=S)NC1=Cc1ccc2c(c1)CCC2,9,16µM*,-9,.,?,-6
Cc1cc(SCC(=O)Nc2ccc(Cl)cc2)nc2ccccc12,.,-16%,.,.,?,.
Clc1ccc(CSc2cnnc3ccccc23)cc1Cl,8,?,-20,.,?,-1
SMILES,CtBP-E1A inh,DT40 TDP1 CPT,IL-1B inflam inh,TDP1 inh,DT40 TDP1 no CPT,Six1-Eya2 inh
COc1ccc(C(C(=O)NC2CCCCC2)N(Cc2ccco2)C(=O)c2snc(C(N)=O)c2N)cc1 (stereo not drawn),-3,?,-68*,2%,?,0
CN(C)S(=O)(=O)c1ccc(S(=O)(=O)N(CC(=O)Nc2ccccc2)Cc2ccco2)cc1,0,-22%,11,-4%,-25%,7
COc1ccc(CN(C)C(=O)c2cccc(S(=O)(=O)N3CCc4ccccc43)c2)c(OC)c1,-1,21µM*,-22,2%,15µM*,-11
O=C(NCCc1csc(-c2ccc(C(F)(F)F)cc2)n1)c1cccs1,2,?,-29,5%,18µM*,-6
O=C(Nc1ccc(SC(F)F)cc1)c1cc(-c2ccncc2)nc2ccccc12,0,?,-14,1%,21µM*,2
CC(=O)c1ccc(-n2cc(C#N)c(=O)[nH]c2=O)cc1,.,7%,19,.,5%,2
CC(=O)Oc1cccc2c1C(=O)c1c(OC(C)=O)cc(C(=O)O)cc1C2=O,-12,?,-17,0%,?,-7
COc1ccc(CCNc2oc(-c3ccc(OC)c(OC)c3)nc2C#N)cc1,-27,11µM*,-4,1%,?,?
COc1cc2ncnc(Nc3ccc(Cl)cc3F)c2cc1OC,.,.,.,9%,.,.
